Test results: PubChem BioAssay (NCATS)
Records with an inconclusive call do not appear. Calls of active or inactive are those of the source. Calls follow the shape of the dose curve; as a rule, active = well fitted inhibition curve with a large enough effect; inconclusive = small, poorly fitted or top-dose-only effect; inactive = flat fitted curve, though single readings scatter.

These compounds were tested on NIH3T3 (assay: qHTS assay to identify novel small-molecules to repurpose for Merkel cell carcinoma treatment (AID 1296009; also: nearly all actives have a fitted effect of over 60% in size)). Conditions: MCC and control cell lines, CellTiter-Glo viability, 72 h; at 44.8 µM (top of the series) unless noted.
Source text: MCC is a rare and aggressive neuroendocrine skin cancer with limited treatment options. Approximately 80% of MCCs have the Merkel cell polyomavirus (MCPyV) DNA integrated into the host genome (virus-positive: VP-MCC) and viral oncogenes drive oncogenesis. The remaining MCCs are virus-negative (VN-MCC) and are caused by UV mutagenesis. To identify novel treatments for VP-MCC and/or VN-MCC we screened three VP-MCC cell lines (WAGA, MKL-1, MKL-2), three VN-MCC cell lines (MCC-13, MCC-26, UISO), and four immortalized, non-transformed control cell lines (HaCaT, HEK293T, CRL7250, NIH-3T3) against ~2,400 compounds in the NCGC Pharmaceutical Collection (NPC) and ~1,900 compounds in the Mechanism Interrogation PlatE (MiPE). Using cell viability as a readout (CellTiter-Glo assay) we found both overlapping and distinct drugs that can be repurposed for the treatment of VP-MCC and VN-MCC.
A high-throughput screen was conducted in 1536-well white flat bottom plates (Corning) on a Kalypsys robotic system. Cell lines WAGA, MKL-1, MKL-2, MCC-13, MCC-26, UISO, HaCaT, HEK293T, CRL7250, and NIH-3T3 were screened against 2 small molecule annotated drug libraries NPC and MIPE in dose response (8 and 11 pt. respectively) measuring cell viability after 72 hours of incubation. […] A 1,536 pintool (Kalypsys) was used to transfer 23 nL of compound in DMSO to the 1,536-well assay plates. After 72 hr incubation at 37 degree celsius, 2.5 uL of CellTiter-Glo (Promega) was dispensed into each well using a BiorapTR. Plates were incubated at room temperature for 10 min, transferred to a ViewLux (PerkinElmer) and the luminescence was recorded using an exposure time of 2 seconds. Relative luminescence units (RLUs) were normalized to in-plate controls (no cells as a positive (cytotoxicity) control, DMSO as negative control) and the normalized data was processed using NCATS in-house software.

How did the outcome turn out when `C=CC(C)(O)CC/C=C(\C)C(=O)O[C@H]1[C@H](O)[C@@H](CO)O[C@@H](OC(=O)[C@]23CCC(C)(C)CC2C2=CCC4[C@@]5(C)CC[C@H](O[C@@H]6O[C@H](CO[C@@H]7OC[C@H](O)[C@H](O)[C@H]7O[C@@H]7OC[C@@H](O)[C@H](O)[C@H]7O)[C@@H](O)[C@H](O)[C@H]6O)C(C)(C)C5CC[C@@]4(C)[C@]2(C)CC3)[C@@H]1OC1OC(C)C(O[C@@H]2OC[C@@H](O)[C@H](O[C@@H]3OC[C@@H](O)[C@H](O)[C@H]3O)[C@H]2O)C(O)C1O` (stereo not given in full) was run?
Its outcome is “inactive [at 9.27 µM]”.

With `CC1=C2C[C@H]3[C@@H](CC=C4C[C@@H](O)CC[C@@]43C)[C@@H]2CC[C@]12O[C@@H]1C[C@H](C)CN[C@H]1[C@H]2C` as the compound, how does the outcome read?
Its outcome is “inactive”.

For `CO[C@H]1[C@H](O)[C@H](O[C@H]2CC[C@]3(C)C4CC[C@]5(C)[C@H](C6=CC(=O)OC6)CC[C@]5(O)C4CC[C@@H]3C2)O[C@@H](C)[C@@H]1O` (stereo not given in full), which outcome is on record?
Its outcome is “inactive [at 17.4 µM]”.

For `CN1[C@H]2C[C@H](OC(=O)[C@H](CO)c3ccccc3)C[C@@H]1[C@@H](O)C2`, which outcome is on record?
The outcome was “inactive”.

For `CN1[C@@H]2CC[C@H]1CC(OC(=O)C1C=Nc3ccccc31)C2` (stereo not given in full), which outcome is on record?
Its outcome is “inactive”.

How did the outcome turn out when `Cc1cccc(NC(=O)N[C@@H]2N=C(c3ccccc3)c3ccccc3N(C)C2=O)c1` was run?
Its outcome is “inactive”.

For `C/C=C(\C)C(=O)OC1C(C)OC(OC2C(C)OC(OC3CCC4(C)C(=CCC5C4CCC4(C)C(C(C)OC6OC(COC7OC(CO)C(O)C(O)C7O)C(O)C(O)C6O)CCC54O)C3)CC2OC)C(O)C1OC` (stereo not given), which outcome is on record?
Its outcome is “inactive [at 9.27 µM]”.

`CCC1NC(=O)C2C(Cl)C(Cl)CN2C(=O)C(C(C)O)NC(=O)CC(c2ccccc2)NC(=O)C(CO)NC1=O` (stereo not given) was tested. Which outcome did it give?
The outcome was “inactive [at 17.4 µM]”.

How did the outcome turn out when `CCN1C[C@]2(COC)[C@H](O)C[C@H](OC)[C@]34[C@@H]5C[C@]6(O)[C@H](OC(=O)c7ccccc7)[C@@H]5[C@@](O)([C@H]([C@H](OC)[C@H]23)[C@@H]14)[C@@H](O)[C@@H]6OC` was run?
The outcome was “inactive”.

Which outcome does the source give for `CN(C)CCc1c[nH]c2ccc(CN3CCN(C)S3(=O)=O)cc12` here?
Its outcome is “inactive”.

With `COc1cc(C(=O)O[C@H]2[C@@H]3C=CO[C@@H](O[C@@H]4O[C@H](CO)[C@@H](O)[C@H](O)[C@H]4O)[C@@H]3[C@@]3(CO)O[C@@H]23)ccc1O` as the compound, how does the outcome read?
Its outcome is “inactive [at 17.4 µM]”.

`COC(=O)C12C(=O)C(C)(O)C(=O)C1(C)C(C)=CC1C34CCC(OC3=O)C(C)(CO)C4CCC12C` (stereo not given) was tested. Which outcome did it give?
The outcome was “inactive [at 17.4 µM]”.

With `C[C@]12CC[C@@H](O)C[C@H]1CC[C@@H]1[C@@H]2CC[C@]2(C)C(=O)CC[C@@H]12` as the compound, how does the outcome read?
The outcome was “inactive”.

Which outcome does the source give for `C[C@@]1(C(=O)O)CC[C@]2(C)CC[C@]3(C)C4=CC(=O)c5cc(O)c(O)cc5[C@]4(C)CC[C@@]3(C)[C@@H]2C1` here?
The outcome was “inactive [at 17.4 µM]”.

With `C[C@@]12C[C@@H](c3ccoc3)OC(=O)C1CC[C@]1(C)[C@H]2[C@H]2C=C[C@]1(O)C(=O)O2` (stereo not given in full) as the compound, how does the outcome read?
Its outcome is “inactive”.

Which outcome does the source give for `COC1C(O)C(C)OC(OC2C(CO)O[C@@H](O[C@@H]3CC4CCC5C(CC[C@]6(C)[C@@H](C7=CC(=O)OC7)CC[C@]56O)[C@@]4(C)[C@H](O)C3)C(O)C2O)C1O` (stereo not given in full) here?
Its outcome is “inactive [at 17.4 µM]”.

Which outcome does the source give for `OC1(c2ccc(Cl)cc2)c2ccccc2C2=NCCN21` (stereo not given) here?
Its outcome is “inactive”.

With `COC1CC(O[C@H]2CC[C@]3(C=O)C4CC[C@]5(C)[C@@H](C6=CC(=O)OC6)CC[C@]5(O)[C@@H]4CC[C@]3(O)C2)OC(C)C1O[C@@H]1O[C@H](CO)[C@@H](O)[C@H](O)[C@H]1O` (stereo not given in full) as the compound, how does the outcome read?
The outcome was “inactive [at 17.4 µM]”.

Which outcome does the source give for `CC12CCC3C(CCC4(O)CC(O)CCC34C=O)C1(O)CCC2C1=CC(=O)OC1` (stereo not given) here?
Its outcome is “inactive”.

`CC(C)(C)c1cc(C(C)(C)C)c2c(c1)C(O)(C(F)(F)F)C(=O)O2` (stereo not given) was tested. Which outcome did it give?
Its outcome is “inactive”.

How did the outcome turn out when `Cc1c(Cl)cccc1S(=O)(=O)Nc1nc(CC(=O)N2CCN(C)CC2)cs1` was run?
The outcome was “inactive”.

Which outcome does the source give for `OCCCCC#Cc1cncc(OC[C@@H]2CCN2)c1` here?
Its outcome is “inactive”.

With `COC1=CC(=O)O[C@@H](/C=C/c2ccccc2)C1` as the compound, how does the outcome read?
Its outcome is “inactive”.

With `CC1=C2C(=O)C3[C@@H](CC=C4C[C@@H](O)CC[C@@]43C)[C@@H]2CC[C@]12O[C@@H]1C[C@H](C)CN[C@H]1[C@H]2C` (stereo not given in full) as the compound, how does the outcome read?
Its outcome is “inactive [at 17.4 µM]”.

With `CCN1C[C@]2(COC(=O)c3ccccc3N3C(=O)C[C@H](C)C3=O)CC[C@H](OC)[C@@]34[C@@H]5C[C@H]6[C@H](OC)[C@@H]5[C@](O)(C[C@@H]6OC)[C@](O)([C@@H](OC)[C@H]23)[C@@H]14` as the compound, how does the outcome read?
Its outcome is “inactive”.

Which outcome does the source give for `CCCN1CCO[C@H]2c3cc(O)ccc3OC[C@@H]21` here?
Its outcome is “inactive”.

How did the outcome turn out when `CC(C)[C@@H](CN1CC[C@@](C)(c2cccc(O)c2)[C@@H](C)C1)NC(=O)[C@H]1Cc2ccc(O)cc2CN1` was run?
The outcome was “inactive”.

For `COC1CC(OC2CCC3(C)C(CCC4C3CCC3(C)C(C5=CC(=O)OC5)C(OC(C)=O)CC43O)C2)OC(C)C1OC1OC(CO)C(O)C(O)C1O` (stereo not given), which outcome is on record?
Its outcome is “inactive [at 17.4 µM]”.

`COC1CC(OC2CCC3(C=O)C(CCC4C3CCC3(C)C(C5=CC(=O)OC5)CCC43O)C2)OC(C)C1OC1OC(CO)C(O)C(O)C1O` (stereo not given) was tested. Which outcome did it give?
Its outcome is “inactive [at 17.4 µM]”.

For `C[C@H]1O[C@@H](O[C@H]2C[C@@H](O)[C@]3(CO)C4C(CC[C@]3(O)C2)[C@@]2(O)CC[C@H](C3=CC(=O)OC3)[C@@]2(C)C[C@H]4O)[C@@H](O)[C@@H](O)[C@H]1O` (stereo not given in full), which outcome is on record?
The outcome was “inactive [at 17.4 µM]”.

Which outcome does the source give for `COC1C(O)C(OC2CCC3(C=O)C(CCC4C3CCC3(C)C(C5=CC(=O)OC5)CCC43O)C2)OC(C)C1OC1OC(CO)C(O)C(O)C1O` (stereo not given) here?
Its outcome is “inactive [at 17.4 µM]”.

How did the outcome turn out when `N#C[C@@H](O[C@@H]1O[C@H](CO[C@@H]2O[C@H](CO)[C@@H](O)[C@H](O)[C@H]2O)[C@@H](O)[C@H](O)[C@H]1O)c1ccccc1` was run?
The outcome was “inactive [at 17.4 µM]”.

How did the outcome turn out when `C=C[C@H]1[C@H](O[C@@H]2O[C@H](CO)[C@@H](O)[C@H](O)[C@H]2O)OC=C2C(=O)OCC[C@H]21` was run?
Its outcome is “inactive”.

For `Oc1ccc2c3c1O[C@H]1[C@H](N(CCCl)CCCl)CC[C@@]4(O)[C@@H](C2)N(CC2CC2)CC[C@]314`, which outcome is on record?
The outcome was “inactive [at 9.27 µM]”.

`Clc1ccc(OCC2=NCCN2)cc1Cl` was tested. Which outcome did it give?
The outcome was “inactive”.

`CCC(C)(C#N)O[C@@H]1O[C@H](CO)[C@@H](O)[C@H](O)[C@H]1O` (stereo not given in full) was tested. Which outcome did it give?
Its outcome is “inactive”.

Which outcome does the source give for `CN(C(=O)Cc1ccccc1)C(CN1CCCC1)c1ccccc1` (stereo not given) here?
Its outcome is “inactive”.

`CN1C(=O)N(c2ccc(C#N)c(C(F)(F)F)c2)C(=O)[C@]1(CO)c1ccccc1` was tested. Which outcome did it give?
Its outcome is “inactive”.

For `C1=C2CCCN[C@H]2[C@@H]2C[C@H]1[C@H]1CCCCN1C2`, which outcome is on record?
The outcome was “inactive”.

For `COC(=O)C1(C)CCC(=O)C2(C)c3c(O)cc(C(C)C)cc3C(O)C(OC(C)=O)C12` (stereo not given), which outcome is on record?
The outcome was “inactive [at 17.4 µM]”.
